Results filed as inconclusive are left out. Values without a mark were called inactive. The source made the active and inactive calls. The call rests on the fitted dose curve; in most records, active means well fitted activation curve with a large enough effect; inconclusive means small, poorly fitted or top-dose-only effect; inactive means flat fitted curve, though single readings scatter.
Potency means the concentration at half of the fitted maximal effect.

The nature of this test: qHTS Assay for NPC1 Promoter Activators: Initial hit validation from the primary screen.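 On activity, positive = activation: reporter driven by the mutant form of the NPC1 promoter; % of control where 0% means no effect.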 As to conditions: Huh7 NPC1 promoter-luciferase reporter, luminescence, 24 h; series mostly up to 46.1 µM; activity, positive = activation: at the top concentration. The essentials:
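Huh7 cells stably carrying NPC1 promoter-luciferase, 1500 cells per well in OP-MEM I with 10% FBS; compounds added after 2 hours and incubated 24 hours at 37C. Luminescence read 10 minutes after Amplite luciferase reagent.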
As for `O=C(CCN1C(=O)c2ccccc2C1=O)Nc1ccc(-c2nc3ccccc3s2)cc1`, the Potency is 250 nM (active).
Take `O=C(Nc1ccc(-c2nc3cccnc3s2)cc1)c1ccc(Cl)nc1`: the Potency is 1250 nM (active).
For the compound `COc1ccc(S(=O)(=O)NC(C(=O)NCCc2ccccn2)C(C)C)cc1` (stereo unspecified), the “activity, positive = activation” value was -3.43%.
As to `NC(=O)C(=O)NN=C1C2CC3CC(C2)CC1C3`, the “activity, positive = activation” value is 1.62%.
Take `CC(C)C(NC(=O)c1ccc([N+](=O)[O-])cc1Cl)C(=O)N1CCCC1` (stereo unspecified): the “activity, positive = activation” value was 3.15%.
Same read-out and setting: with `Cc1ccc(NC(=O)c2ncc(Cl)c(Cl)c2Cl)cc1C` the figure was 5.4%; with `Cc1ccc(C(=O)NC2CCN(CC(=O)Nc3c(C)cc(C)cc3C)CC2)cc1`, -6.42%.
Consider `CCOc1ccc(CNC(=O)C2CCCN(S(C)(=O)=O)C2)cc1OC` (stereo unspecified), for which the “activity, positive = activation” value is 8.81%.
On the same count and under the same terms, with `CCOC(=O)C1(Cc2cccc(Cl)c2)CCCN(C(=O)CCSC)C1` (stereo unspecified) the figure was 10.7%.
For `N#CC/C(N)=N/NC(=O)CCCNc1ncc(C(F)(F)F)cc1Cl`, the Potency is 15800 nM (active).
For the compound `COc1ccc(-c2csc(Nc3ncccn3)n2)cc1C`, the Potency was 250 nM (active).
`CC(C)(C)NC(=S)NNC(=O)c1ccc2ncccc2c1`: the Potency is 3530 nM (active).
With `COc1ccccc1CNC(=O)COc1ccc(C)cc1`, the “activity, positive = activation” value is -3.78%.
As for `Cc1ccc(C(=O)NCc2ccc3c(c2)OCO3)cc1C`, the Potency was 31500 nM (active).
`COCCn1c(SCc2ccc(C(=O)OC)o2)nc2cc(Cl)ccc2c1=O`: the “activity, positive = activation” value is -11%.
`O=C(O)C1=CC[C@@H](c2ccc(Cl)cc2)N(S(=O)(=O)c2ccc(Cl)cc2)[C@H]1c1ccccc1`: the “activity, positive = activation” value was -1.2%.
As for `S=C1NCN(CCc2ccccc2)CN1Cc1ccccc1`, the “activity, positive = activation” value is 1.9%.
In the case of `Brc1ccccc1-c1nnc(CSc2nnc3sc4ccccc4n23)o1`, the “activity, positive = activation” value is 11.6%.
Regarding `CC(C)(C)C(=O)N/C(N)=N/c1nc2ccccc2o1`, the Potency is 499 nM (active).
`Cc1nc(-c2ccc(S(=O)(=O)Oc3ccc(Cl)cc3Cl)s2)cs1`: the “activity, positive = activation” value is -17.2%.
Consider `CC(Sc1nnc(C(F)(F)F)n1C)C(=O)Nc1ccc(S(N)(=O)=O)cc1` (stereo unspecified), for which the “activity, positive = activation” value is -2.17%.
Take `CCc1cc(C(=O)Nc2ccccc2)cs1`: the Potency is 2230 nM (active).
As for `Cc1cc(C)c2c(N)c(C(=O)Nc3ccc([N+](=O)[O-])cc3)sc2n1`, the Potency was 396 nM (active).
Take `O=C(/C=C/c1ccco1)NCC1OCCc2ccccc21` (stereo unspecified): the “activity, positive = activation” value is 2.53%.
Take `Cc1ccc(C(=O)Nc2ccc(N3CCN(C)CC3)nc2)cc1`: the Potency is 31500 nM (active).
Regarding `CCCCCCC(=O)Nc1ccc(C(=O)N/N=C/c2cccnc2)cc1`, the “activity, positive = activation” value was 5.33%.
With `Cc1nnc2n(c1=O)N=C(c1ccc(Cl)cc1)CS2`, the Potency is 1120 nM (active).
In the case of `O=C(NCCSCc1c(F)cccc1Cl)c1ccc(CN2CCOCC2)cc1`, the “activity, positive = activation” value was -6.4%.
Consider `CCN(CC)S(=O)(=O)c1ccc(NCc2ccccn2)nc1`, for which the “activity, positive = activation” value was 4.73%.
Same read-out and setting: with `O=C(NCCc1c[nH]c2ccccc12)C(=O)NCC(c1ccco1)N1CCN(c2ccccc2F)CC1` (stereo unspecified) the figure was 0.564%.
For the compound `CCOC(=O)c1csc(COc2ccc(OC)cc2)n1`, the Potency is 705 nM (active).

For the origin of these results see PubChem BioAssay AID493203 (National Center for Advancing Translational Sciences (NCATS), 2011).
